# Out of some 69,000 compounds screened, about 8,600 (12%) showed an effect of 50% or more. For the sample, strong results were picked, then their nearest neighbours and some compounds at random.
# Test system: Plasmodium berghei
# Test: Screen against P. berghei liver stage (PbLuc), transformed with Luciferase, at 10uM
# Type: functional, HepG2
# Settings: tested at 10 uM
row,SMILES,INHIBITION
1,CC(=O)N1CCc2nc(N(C)C)nc(NCCc3ccccc3)c2CC1,79.7%
2,O=C(Cc1cccc2ccccc12)N1CCC(Nc2cccnn2)CC1,-9.76%
3,CNc1ncc(CN(C)C2CCN(C(C)C)CC2)cn1,-52.2%
4,c1ccc(Cc2cncc(C3CCCN3C3CCOCC3)n2)cc1 (stereo not drawn),10.175%
5,O=C(Cc1c[nH]c2ccccc12)N1CCC(Nc2cccnn2)CC1,21.8%
6,O=C(C1CCC1)N1CCC2(COCc3cnc(N4CCOCC4)nc32)C1 (stereo not drawn),-4.56%
7,Cc1cccc(C(=O)N2CC[C@]3(C[C@H](OCc4ccccn4)CO3)C2)c1,71.9%
8,Cc1cc(C)nc(C2CCN(c3ccncn3)C2)n1 (stereo not drawn),36.9%
9,Cc1ccc(CN2Cc3ccccc3OC3(CCC(CO)CC3)C2)o1 (stereo not drawn),44.1%
10,CC(C)c1noc(CN(CCC2CCCCC2)CC(N)=O)n1,34%
11,Cc1csc2c(N3CCNC(C(=O)N4CCCC4)C3)ncnc12 (stereo not drawn),-10.1%
12,Cc1nc2c(N(C)Cc3ccnn3C)nc(N)nc2n1C,32.3%
13,Cc1ccc(-n2ncc(C(=O)NC3CCCCC3)c2N)cc1,66.5%
14,COCC(=O)N1CCCn2c(CN3CCCC3=O)nnc2C1,-15.6%
15,CCCOc1ccc(Cl)cc1CNc1ncnc2oc(C)nc12,45.4%
16,CC(=O)N1CCC(NC(=O)c2cc(Cl)ccc2-n2cnnn2)CC1,37.7%
17,CC(C)Nc1ncnc2c1CCN(C(=O)NCc1cccc(F)c1)CC2,51.2%
18,c1ccc(-c2nc(CN3CCOC(Cn4cccn4)C3)cs2)cc1 (stereo not drawn),-6.04%
19,CN1CCCCc2c1nc1c(c2N)CCCC1,53.3%
20,O=C(c1ccncc1)N1CCCC2(COCCN(c3ccccc3)C2)C1 (stereo not drawn),-6.82%
21,COC[C@H]1CC[C@H]2[C@H](CCN2S(=O)(=O)c2ccccc2)O1,4.68%
22,Cc1cc(CN(C)C(=O)NCc2ccccn2)no1,-22.8%

row,SMILES,INHIBITION
1,Cc1nc(C)n(CC2CCCN(CC(=O)Nc3nnc(C)s3)C2)n1 (stereo not drawn),33.25%
2,O=C(CCN1CCCC1c1cccc2c1OCCO2)N1CCCCC1 (stereo not drawn),40.6%
3,O=c1[nH]c2ncccc2n1C1CCNCC1,-6.18%
4,COc1ccc(-n2cc3[nH]c(=O)[nH]n3c2=O)cc1,3.68%
5,CC(C)CC(=O)N1CCCC1c1ccsc1 (stereo not drawn),-8.66%
6,CN1C[C@H](c2ccccc2)[C@H]2CN(C(=O)Cc3cccc(O)c3)CC[C@H]21,43.7%
7,O=C1NCCN(C(=O)c2cn3ccsc3n2)C1Cc1ccccc1 (stereo not drawn),54.5%
8,Cn1cc(C[C@H]2[C@H](N3CCOCC3)CCN2C(=O)c2ccco2)cn1,17.1%
9,N#Cc1cccc(C(=O)NS(=O)(=O)c2ccc(C#N)c(Cl)c2)c1,50.7%
10,CCn1ccnc1CN1CCN(Cc2cccc(C#N)c2)CC1,68.8%
11,CCc1nc2ccccc2c(=O)n1CC1(O)CCN(CC(=O)OC)CC1,13.5%
12,CCOc1ccc(C#N)cc1NCC(=O)Nc1cc(C)no1,7.7%
13,Cc1ccccc1C(=O)N1CC(C(=O)NCC2CC2)C2(CCOCC2)C1 (stereo not drawn),-41.4%
14,NCCSc1nccc(-c2cnc(C3CC3)nc2-c2ccco2)n1,75.3%
15,CCc1nc(C2CCCN(C(=O)c3ccccc3Cl)C2)no1 (stereo not drawn),42%
16,CCOc1ncccc1NC(=O)N1CCC(CN2CCOCC2)CC1,31.65%
17,O=C(CN(CC(O)c1ccc(F)cc1)C1CC1)NCc1cccs1 (stereo not drawn),65.4%
18,COCCCNc1c(-c2ccc(C)cc2)c(=O)c1=O,35.1%
19,Cc1ccc(C(C)N(C)C(=O)c2ccc(=O)n(C)c2)s1 (stereo not drawn),37.4%
20,Cc1nnc(CN2CCN(Cc3nccn3C)CC2)n1C,59.3%
21,CC(C)N(C)Cc1cnc2n1CCN(Cc1cccc(F)c1)C2,-22.1%
22,CCC1CCCN(C(=O)Cc2csc(-c3ncccn3)n2)C1 (stereo not drawn),14.7%

row,SMILES,INHIBITION
1,Cc1cc(CN(C)Cc2cc3c(cc2OC(F)F)OCO3)on1,-19.9%
2,COCCn1cc(NC(=O)N(CCC(N)=O)Cc2ccccc2)cn1,-1.25%
3,CC(O)(CNC(=O)NCCc1ccc2c(c1)CCO2)c1ccccc1 (stereo not drawn),-5.57%
4,CC(C)NC(=O)CCNC(=O)Nc1ccc(-n2cncn2)c(F)c1,-18%
5,CCN1CC2(CC1=O)CN(Cc1ccsc1)CCN(C(=O)C(C)C)C2 (stereo not drawn),20.9%
6,CN(C)CCN1CCOCC2(CCCN(C(=O)c3ccccn3)C2)C1 (stereo not drawn),54.7%
7,CN(c1ccncn1)C1CC2(CCN(C(=O)c3cccn3C)C2)C1 (stereo not drawn),15.9%
8,CN(Cc1cnn(C)c1)C(=O)C(c1ccccc1)N1CCSCC1 (stereo not drawn),-13.4%
9,Cc1cc(C(=O)NC(C)Cc2cccc(Cl)c2)n(C)n1 (stereo not drawn),18.6%
10,CC(C)CNC(=O)COc1cccc[n+]1[O-],-12.1%
11,O=c1ccc(-c2cccs2)nn1CN1CCOC(c2ccccc2)C1 (stereo not drawn),-16.5%
12,Cc1cccc(C(=O)N2CCC(c3n[nH]c(C4CC4)n3)CC2)c1,44.1%
13,CCN1CC2(CCC1=O)CCN(C(=O)c1ccc(C)cc1O)CC2,18.6%
14,CCN(C)C(=O)NCC1(CN2CCOCC2)CCCCC1,5.76%
15,Cc1ccccc1-c1noc(CN2CCC(N3CCNC3=O)CC2)n1,88.2%
16,FC(F)(F)c1n[nH]c2c1CN(Cc1cn3ccccc3n1)CC2,49.1%
17,O=C(NCc1ccoc1)NC1CCCN(c2ncccn2)C1 (stereo not drawn),-22.1%
18,CCN1CCc2nc(N3CCOCC3)nc(NC(C)C)c2C1,24%
19,CCS(=O)(=O)N1CCC(c2nn(CCN(C)C)c3ncccc23)C1 (stereo not drawn),9.63%
20,O=C(c1cc2c(s1)CCOC2)N1CCCCC1Cn1cccn1 (stereo not drawn),-5.07%
21,CCCc1cc(C(=O)N(C)Cc2cccc3cnccc23)n(C)n1,6.33%
22,Cc1cccc(CN2CCN(c3ncnc4[nH]cnc34)CC2CCO)n1 (stereo not drawn),47.2%

row,SMILES,INHIBITION
1,O=C(c1ccsc1)N1CCN(CC(O)c2cccc(F)c2)CC1 (stereo not drawn),40.6%
2,Cc1nc(C)n(CC2CCCN2Cc2nc(C)c3ccccc3n2)n1 (stereo not drawn),17.4%
3,O=C(NCc1cccnc1-n1cncn1)c1ccncc1,51.2%
4,CCn1nnc2c1C(COCCN(C)C)CN(Cc1ccc(C)s1)C2 (stereo not drawn),-22.1%
5,Cc1nc(-c2ccccc2)sc1CSCCC(N)=O,60.8%
6,Clc1ccc2cccnc2c1CN1CCCC(Cn2cncn2)C1 (stereo not drawn),22.9%
7,CC(Nc1ccc(F)cc1)c1nnnn1-c1ccccc1 (stereo not drawn),81.7%
8,CC(C)OCCCNC(=O)C1CC(=O)N(c2n[nH]c3cccc(F)c23)C1 (stereo not drawn),-10.9%
9,CCOCc1nnc2n1CCN(Cc1c(C)noc1C)CC2,30.3%
10,CCNS(=O)(=O)c1cccc(CSC)c1,19.4%
11,CCn1cc(CN2CCCN(C(=O)c3c(C)oc(C)c3C)CC2)cn1,15.6%
12,CCc1nc(N)nc(N2CCCC3(CCN(C)CC3)CC2)c1C,-56.2%
13,COC(=O)N1CC[C@@]2(C1)[C@H](OC)CN(c1ccccc1)S2(=O)=O,31.3%
14,CCOc1ccc(C(F)(F)F)cc1NC(=O)NCc1noc(C)n1,-15%
15,c1cncc(CO[C@H]2CO[C@@]3(CCN(Cc4ccoc4)C3)C2)c1,-0.79%
16,Cc1nc2n(n1)CC(NCc1nc(C)c(C)o1)CC2 (stereo not drawn),-67.9%
17,Cc1nc(-c2ccccc2)n(CC(=O)NC2CCCCC2)n1,37.4%
18,CCOCCN1CCN(c2ccc(C#N)cn2)CC1,45.4%
19,CC1CCN(CC(=O)NC2CCN(C(C)c3ccccc3)CC2)CC1 (stereo not drawn),-1.845%
20,CCc1ccccc1CN1CCC(N2CCCC2=O)CC1,-0.87%
21,COC[C@]1(O)CCN(C2CCN(c3ccc(OC)cc3)CC2)CC1(C)C,23.9%
22,CN(C)c1cc(CNC(=O)c2ccc(O)nc2)ccn1,9.64%

row,SMILES,INHIBITION
1,O=C(NCC(c1ccc(F)cc1)N1CCOCC1)Nc1cn[nH]c1 (stereo not drawn),-57.4%
2,c1cncc(-c2noc(C3CN(Cc4cccs4)C3)n2)c1,22.2%
3,Cc1noc(C)c1C(C)C(=O)N1CCCN(C)c2ccc(Cl)cc21 (stereo not drawn),33.1%
4,Clc1ccc(CN2CCC3(CC2)CC(c2cccnc2)=NO3)cc1,46.6%
5,CS(=O)(=O)N1CCOCC12CCN(Cc1ccoc1)CC2,34.5%
6,N#Cc1ccc(CC(=O)N2CCC(Nc3cccnn3)CC2)cc1,-3.7%
7,Cn1nc(COc2cccnc2)c2c1CCN(CC1CC1)C2,61.1%
8,O=C(CCc1c(F)cccc1F)N1CCCCC1Cn1cccn1 (stereo not drawn),15.6%
9,CC(C)(CO)CCCNC(=O)NC1(C)Cc2ccccc2C1,47.2%
10,CN(Cc1cccnc1)[C@@H]1CN(C(=O)c2ccno2)[C@@H]2CCCO[C@H]12,50.3%
11,Cc1cc(CNc2cccc(C(=O)N(C)c3ccccc3)c2)no1,45%
12,CN1[C@H](Cn2cncn2)C[C@@H]2CN(Cc3ccsc3)CC[C@@H]21,54.8%
13,COc1ccccc1CC(C)(C)C(=O)NCC(=O)Nc1cccnc1,56.6%
14,CC(C)=CCCC(C)CN1CCC(n2cc(C(C)(C)O)nn2)CC1 (stereo not drawn),-94.3%
15,CSc1[nH]c(=O)c(C(=O)N2CCCC2C2CCCC2)cc1C#N (stereo not drawn),0.672%
16,CN1CCN(Cc2nnc(C3CCN(CC4CC4)CC3)n2C)CC1,-17%
17,O=C(NCC1CCOCC1)[C@@H]1C[C@@H]2[C@@H](CCN2Cc2nccs2)O1,21.1%
18,Cc1nc(C)n(CC2CN(Cc3ccncc3)Cc3nccn3C2)n1 (stereo not drawn),-15.6%
19,NC(=O)Cn1cc(NC(=O)N2CCN(c3ccccc3)CC2)cn1,-65.7%
20,CC(C)NC(=O)N1CCC2(CCC(=O)N2CCN(C)C)CC1,60.5%

# — ChEMBL document CHEMBL4513216, “Probing the Open Global Health Chemical Diversity Library for Multistage-Active Starting Points for Next-Generation Antimalarials” (ACS Infect Dis, 2020)
